These results are taken from PubChem BioAssay AID504834 (National Center for Advancing Translational Sciences (NCATS), 2011).

About 22,000 (6.9%) of roughly 320,000 compounds were called active. Roughly 27% stayed inconclusive and do not appear here. Calls follow the shape of the dose curve; as a rule, active = well fitted inhibition curve with a large enough effect; inconclusive = small, poorly fitted or top-dose-only effect, or another doubt; inactive = no such curve, though single readings can be large or run the other way. For the sample, actives were picked, then their nearest neighbours and some compounds at random.
% is scaled to controls: 0 for no effect and ±100 for the full control effect; potency is read from the fitted curve at half-maximal effect.

The nature of this experiment: Primary qHTS for delayed death inhibitors of the malarial parasite plastid, 96 hour incubation. The settings on record: P. falciparum luciferase reporter growth; series mostly up to 28.7 µM; activity change, negative = inhibition: at the top concentration. The text has this: The goal of this screen is to discover new antimalarial compounds that act by inhibiting the development of the apicoplast in the malarial parasite Plasmodium falciparum. The biochemical processes that make this organelle essential for erythrocytic stage parasites are not well understood. However, antibiotics such as azithromycin and tetracycline, which target the apicoplast translational machinery, have a potent antimalarial effect.
We have developed a cell-based assay that measures parasite growth based on the expression of an integrated copy of a firefly luciferase reporter. To detect small molecules that cause this "delayed death" phenotype, erythrocytes infected with the luciferase-expressing parasites were incubated with compounds for either one or two generations, corresponding to 48 and 96 hours, respectively. Compounds that inhibit parasite growth in the second generation, but not the first, should be enriched in antimalarials that target the apicoplast. Growth inhibition is detected by a decrease in luciferase activity.
Assay Provider: David Fidock and Eric Ekland, Columbia University
Keywords: NIH Roadmap, MLPCN, MLI, MLSMR, qHTS, NCGC, qHTS, malaria, luciferase, viability
Four microliters of infected erythrocytes (2% hematocrit, 0.05% parasitemia final concentration) in culture medium were dispensed and the plates incubated for 96 hours at 37 C in 5% CO2. Two microliters of luciferase detection reagent was added and luminescence was detected by a ViewLux (PerkinElmer) reader.
As for `COc1cc2c(cc1OC)CC(=O)N(CCCN(C)C[C@H]1Cc3cc(OC)c(OC)cc31)CC2`, the “activity change, negative = inhibition” value is 15.7% (inactive).

Regarding `COc1ccnc2c1c(=O)n(Cc1cccc(F)c1)c(=O)n2C`, the “activity change, negative = inhibition” value was -18.2% (inactive).

With `COc1cc(/C=N/N2CCN(c3ccccc3)CC2)ccc1OC(C)=O`, the “activity change, negative = inhibition” value is 2.01% (inactive).

Turning to `CC(=O)C[C@@H](O)CC(=O)[C@H]1OC(=O)CCCCCCc2ccccc21`, the “activity change, negative = inhibition” value was 33.7% (inactive).

Consider `Cc1cc(C)c(C2C3=C(Nc4c2c(C)nn4-c2ccccn2)c2ccccc2C3=O)c(C)c1` (stereo not drawn), for which the Potency was 6.57 µM (active).

For `Cc1cc(-c2n[nH]c(=S)n2/N=C/C(Br)=C/c2ccccc2)n[nH]1`, the “activity change, negative = inhibition” value was 0% (inactive).

On to `CCOc1ccc(S(=O)(=O)N2CCC(C(=O)NCc3ccccn3)CC2)cc1Cl`, for which the “activity change, negative = inhibition” value was -3.21% (inactive).

Take `Nc1cc(N2CCCCCC2)c2nonc2c1[N+](=O)[O-]`: the “activity change, negative = inhibition” value is -10.3% (inactive).

Take `O=C(Cc1cccc2ccccc12)Nc1ccc2oc(-c3ccccc3)nc2c1`: the “activity change, negative = inhibition” value was -21.5% (inactive).

Regarding `COc1ccc(CN2CCNC(=O)C2CC(=O)NCc2cn[nH]c2-c2ccccc2)c(F)c1` (stereo not drawn), the “activity change, negative = inhibition” value was 8.51% (inactive).

As to `COc1cc(OC)c(C(=O)NCc2ccc3c(c2)OCO3)cc1OC`, the Potency is 13.1 µM (active).

Turning to `COC(=O)[C@H](Cc1ccccc1)NC(=O)Nc1ccc(OC)cc1`, the “activity change, negative = inhibition” value was 26.2% (inactive).

As to `Cc1ccc(NC(=O)CN(C)C(=O)c2ccc(Br)o2)cc1`, the “activity change, negative = inhibition” value is 3.52% (inactive).

Turning to `COc1ccc(NC(=O)c2cc(-c3ccc(C)cc3)on2)cc1`, the “activity change, negative = inhibition” value was -26.3% (inactive).

Take `CN(c1ccccc1)S(=O)(=O)c1ccc(C(=O)NCCc2ccccc2)cc1`: the “activity change, negative = inhibition” value is 4.97% (inactive).

In the case of `CCOC(=O)c1cccc(NC(=O)CN2C(=O)C3CC=CCC3C2=O)c1` (stereo not drawn), the “activity change, negative = inhibition” value is -20.6% (inactive).

Turning to `COc1ccc(/C=C2\N=C3CCCN3C2=O)cc1`, the “activity change, negative = inhibition” value was 43.5% (inactive).

Consider `O=C(CN1CCOCC1)N/N=C/c1ccc(-c2ccc(Br)cc2)o1`, for which the “activity change, negative = inhibition” value is 10.5% (inactive).

As to `Cc1nn(-c2ccccc2)c(C)c1NC(=O)COc1ccc(Cl)cc1Cl`, the “activity change, negative = inhibition” value was 8.25% (inactive).

Turning to `O=C(CCCCCNC(=O)c1ccccc1)N/N=C/c1ccccc1`, the Potency is 1.47 µM (active).

For the molecule `O=C(COc1ccc2c(c1)CCC2)N1CCN(c2ccc(F)cc2)CC1`, the “activity change, negative = inhibition” value is -14.1% (inactive).

On to `Cc1ccccc1-c1n[nH]c(=S)n1C`, for which the activity change, negative = inhibition is 19.3% [at 5.75 µM] (inactive).

On to `O=C(Cn1c(NCCO)nc2ccccc21)c1ccc(Cl)cc1Cl`, for which the “activity change, negative = inhibition” value was 26.7% (inactive).

As to `C=CCn1c(SCc2c(C)noc2C)nc2sc3c(c2c1=O)CCC(C)C3` (stereo not drawn), the activity change, negative = inhibition is -1.1% [at 5.75 µM] (inactive).

As to `COc1ccc(NC(=O)CN(C)C(=O)CC2CCCCC2)cc1`, the “activity change, negative = inhibition” value is 2.68% (inactive).

As for `c1ccc(-c2oc3ncnc(N4CCOCC4)c3c2-c2ccccc2)cc1`, the “activity change, negative = inhibition” value is -6.25% (inactive).

Regarding `CN1CCN(C(=O)C2=C[C@H](c3ccc4c(c3)OCO4)C[C@H](OCc3ccc(CO)cc3)O2)CC1`, the “activity change, negative = inhibition” value is -0.234% (inactive).

As to `O=C(N/N=C\c1cc2c(cc1Cl)OCO2)c1ccc(Br)s1`, the “activity change, negative = inhibition” value was 19% (inactive).

Regarding `COc1cc(/C=C/C(=O)O)cc(S(=O)(=O)Nc2ccccc2C(=O)NCCc2ccccc2)c1OC`, the “activity change, negative = inhibition” value was 24.5% (inactive).

As for `Cc1cccc(NC(=O)NC2(C)CCS(=O)(=O)C2)c1` (stereo not drawn), the “activity change, negative = inhibition” value is 18.6% (inactive).

Regarding `O=S(=O)(c1ccc(SCc2ccccc2)nc1)N1CCCCCC1`, the “activity change, negative = inhibition” value is 5.66% (inactive).

Take `COc1ccc(N=C2SC(C(=O)Nc3ccc(F)cc3)CC(=O)N2C)cc1` (stereo not drawn): the “activity change, negative = inhibition” value was 3.01% (inactive).

As for `CCCc1nnc(SCC(=O)Nc2ccc(C(=O)OCC)cc2)o1`, the Potency was 0.147 µM (active).

Consider `O=C(c1ccc(Cl)cc1)c1ccc(OCC(O)CN2CCCCC2)cc1` (stereo not drawn), for which the Potency was 2.33 µM (active).

In the case of `COc1cc(Cl)c(C)cc1NC(=O)CSc1nnc(-c2ccco2)n1CC(C)C`, the Potency is 10.4 µM (active).

`CC(C)CCn1c(=O)c2c(nc3n2CCCN3Cc2ccccc2)n(C)c1=O`: the Potency was 6.57 µM (active).

As for `Cc1no[n+]([O-])c1COc1ccccc1/C=C1\NC(=S)NC1=O`, the Potency is 10.4 µM (active).

For the molecule `Cc1cccc(-c2nc(Nc3ccc(O)cc3)c3ccccc3n2)c1`, the “activity change, negative = inhibition” value is 0% (inactive).

Turning to `Cc1cccc(NC(=O)CCN2CC(C)CC(C)C2)c1` (stereo not drawn), the “activity change, negative = inhibition” value is 30.9% (inactive).

In the case of `O=C(Nc1cccnc1Cl)c1cc(-c2ccccc2O)on1`, the “activity change, negative = inhibition” value is 9.57% (inactive).

In the case of `Cc1ccccc1OCC(=O)Nc1nnc(S(=O)(=O)N2CCCC2)s1`, the “activity change, negative = inhibition” value was 40.6% (inactive).

As for `O=C(Nc1ccc(N2CCN(C(=O)C3CC3)CC2)cc1)c1cccs1`, the “activity change, negative = inhibition” value is -4.99% (inactive).

Regarding `CCN1CCCC1CNC(=O)c1cc2cc(OC)c(OC)cc2[nH]1` (stereo not drawn), the “activity change, negative = inhibition” value was -3.37% (inactive).

For `Cc1cc(C)nc(-n2nc(C)cc2NC(=O)c2ccc(F)cc2F)n1`, the Potency was 9.28 µM (active).

Consider `Cc1ccc(-n2ncc3c2CCCC3NC(=O)c2cnccn2)cc1C` (stereo not drawn), for which the “activity change, negative = inhibition” value was 27.8% (inactive).

Turning to `COc1cc2ccccc2cc1C(=O)N1CCOCC1`, the “activity change, negative = inhibition” value was 6.89% (inactive).

As for `CNc1nc2c(C)cccn2c(=O)c1C=Nc1ccc(OC)cc1`, the “activity change, negative = inhibition” value was 29.5% (inactive).

For the molecule `O=C(OCC(=O)c1cccs1)c1ccc([N+](=O)[O-])o1`, the “activity change, negative = inhibition” value is 17.2% (inactive).

In the case of `Cc1cccc(Cn2cnc3c(N)c(C)c(C)cc32)c1`, the Potency was 10.4 µM (active).

For `Cc1ccc(/C=C2\SC(=S)N(CCC(=O)Nc3ccc(O)cc3)C2=O)cc1`, the “activity change, negative = inhibition” value was 46.5% (inactive).

As for `COC(=O)c1ccc(NC(=O)CSc2nnc(C3CC3)n2C)cc1`, the “activity change, negative = inhibition” value was 14.4% (inactive).

For `COc1ccc(N2CCN(C(=O)CNS(=O)(=O)c3ccc(C)c(C)c3)CC2)cc1`, the activity change, negative = inhibition was -44% [at 5.75 µM] (inactive).

For `O=C(Nc1ccc(-c2csc(Nc3cccc(C(F)(F)F)c3)n2)cc1)c1cccc(C(F)(F)F)c1`, the Potency was 8.28 µM (active).
